Source: PubChem BioAssay
Rtt109 HAT inh – blocks Candida albicans Rtt109/Vps75 acetyltransferase activity; 330,000 compounds, 0.16% hits; inhibition, % at 34.9 µM; purified Rtt109/Vps75, ThioGlo CoA-SH fluorescence, 4 h; AID 540336;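 active = inhibition of at least 50% in every replicate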
Target sequence (Q5AAJ8 whole entry, looked up): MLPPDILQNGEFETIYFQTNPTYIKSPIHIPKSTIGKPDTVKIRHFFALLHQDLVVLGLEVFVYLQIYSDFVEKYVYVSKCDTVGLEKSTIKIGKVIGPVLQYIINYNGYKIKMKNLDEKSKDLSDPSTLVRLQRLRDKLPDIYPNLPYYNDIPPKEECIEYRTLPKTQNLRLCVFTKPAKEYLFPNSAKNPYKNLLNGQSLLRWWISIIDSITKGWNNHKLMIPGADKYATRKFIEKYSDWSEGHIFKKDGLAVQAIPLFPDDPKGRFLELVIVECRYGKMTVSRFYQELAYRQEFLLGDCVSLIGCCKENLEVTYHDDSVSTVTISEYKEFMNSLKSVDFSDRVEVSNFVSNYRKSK
rCAG binder – molecules binding r(CAG) RNA repeats; 370,000 compounds, 1.3% hits; r(CAG) RNA repeat, TO-PRO-1 dye displacement fluorescence; inhibition, % at 3 µM;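 active = inhibition above the plate cutoff, the mean of all test compounds on that plate plus 3 SD, cut at about 35% in these data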;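 note: 0% = DMSO alone and 100% = 100 µM mitoxantrone as full dye displacement; higher means more dye released from RNA so lower well fluorescence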
ALR H2O2 inh – blocks human ALR sulfhydryl oxidase activity. 290,000 compounds, 3.8% hits. inhibition, % (test concentration not listed). AID 485317. P55789. purified ALR, DTT oxidation, H2O2 HRP-luminol luminescence;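 active = mean replicate inhibition above about 79%, with every replicate also reaching it, limit read from the data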
Target sequence (P55789 whole entry, looked up): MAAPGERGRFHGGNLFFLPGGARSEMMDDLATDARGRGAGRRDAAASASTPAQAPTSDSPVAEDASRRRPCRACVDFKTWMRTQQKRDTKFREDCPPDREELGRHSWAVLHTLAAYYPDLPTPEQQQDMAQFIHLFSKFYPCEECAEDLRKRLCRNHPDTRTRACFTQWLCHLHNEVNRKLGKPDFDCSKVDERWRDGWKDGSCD
PRMT1 inh – PRMT1 (human) inhibition, primary screen; Q99873; 370,000 compounds, 1.3% hits; inhibition, % at 2.79 µM; AID 652257; recombinant PRMT1, activity-based probe fluorescence polarization;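 active = inhibition above about 21% made by adding two undisclosed values, limit read from the data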
LANA-H2A inh – blocks KSHV LANA binding to histone H2A/H2B. inhibition, % (test concentration not listed). 320,000 compounds, 0.6% hits. Q9QR71. cell-free LANA-H2A/H2B peptide, fluorescence polarization. AID 2629; in the data active = inhibition mostly above about 10%, no sharp cut-off; inactive = mostly below about 6.7%
ABHD5-PLIN5 inh – ABHD5-PLIN5 protein interaction inhibition | Q00G26+Q8WTS1 | Split G. princeps luciferase complementation, luminescence, 4 h | inhibition, % at 4 µM | 360,000 compounds, 0.78% hits | AID 602281;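 active = inhibition above the mean inhibition across every tested compound plus 3 SD, cut at about 22% in these data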;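 note: 0% = DMSO only wells and the 100% control is not disclosed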
Numbers without * were called inactive; u = inconclusive; x = no result given. A selection: hits, their analogues and other compounds. The true share with any hit is near 5.9%.

SMILES	Rtt109 HAT inh	rCAG binder	ALR H2O2 inh	PRMT1 inh	LANA-H2A inh	ABHD5-PLIN5 inh
Cc1ccc(C(=O)NC(=S)NNC(=O)CC#N)cc1	-4	-1	99*	4	-3	-4
Cc1c(Nc2scc(-c3ccccc3)[n+]2-c2ccccc2)c(=O)n(-c2ccccc2)n1C	16	x	-11	x	-2	-15
Cc1nc2ccccc2c(=O)n1CCc1ccc(O)cc1	x	-1	96*	4	-2	-5
CN(C)c1ccc(N/C=C/C(=O)c2ccco2)cc1	6	13	x	21*	0	-9
CCCc1cc(=O)[nH]c(SCC(=O)Nc2ccc(OC)c(S(=O)(=O)N3CCCCC3)c2)n1	0	24	u	2	-5	5
CC1=C(C(=O)N(C(C)C)C(C)C)CC(CC(=O)NC2CC2)C(=O)N1CCCN1CCCC1=O (stereo not given)	x	1	x	-4	x	-6
NC(=O)COc1ccc(Nc2nnc(-c3ccc(O)cc3)c3ccccc23)cc1	3	5	99*	1	19*	-1
O=C1CCCCN1CCCC(=O)N1CCCC(Nc2ccccc2)C1 (stereo not given)	14	-4	99*	-4	4	11
CC(C)CNC(=O)C(=O)N/N=C/c1cccs1	-6	-1	82*	1	0	0
O=C(O)c1cc2ccccc2cc1Nc1ccccc1	18	22	99*	5	-2	7
COc1cccc(N2C(=O)CC(N3CCc4ccccc43)C2=O)c1 (stereo not given)	7	6	90*	4	6	3
CCOC(=O)c1[nH]c2ccccc2c1NC(=S)Nc1cccc(C)c1	-12	7	98*	7	5	4
CCNc1nc(NCC)nc(N(C)N)n1	1	-7	84*	-5	-3	0
COc1ccc(OC)c(CN2C(=O)CN(S(C)(=O)=O)CC2(C)C(=O)NCc2ccccc2)c1 (stereo not given)	x	4	x	1	x	-12
COc1ccc(C(=O)CC2(O)C(=O)N(CN3CCOCC3)c3ccc(Br)cc32)cc1 (stereo not given)	x	0	x	0	x	x
O=C(O)c1ccc(C#Cc2cccc(F)c2)cn1	x	4	x	1	x	x
O=C1C(=Cc2ccncc2)CCCc2ccccc21	x	-1	x	5	x	18
CCNC(=O)C1(C)CCCN1C(=O)c1ccc(-c2ccccc2)cc1 (stereo not given)	x	-1	x	-8	x	-4
NC(=S)N/N=C/c1c[nH]c2ccccc12	0	7	99*	6	-2	-3
CCOc1ccc(C(=O)Nc2nnc(NC(=S)Nc3ccccc3)s2)cc1	-3	27	-3	-6	0	-2
CCN(CC)CC(=O)c1ccc(-c2ccccc2)cc1	0	8	99*	-2	-4	12
Nc1ccc(N2CCN(c3ccc(F)cc3)CC2)cc1	10	9	99*	1	3	1
COc1ccc(CNCC#Cc2ccc(C(F)(F)F)cc2)c(OC)c1	x	1	x	0	x	x
COc1ccc(S[C@]2(C(=O)N3CCOCC3)CC(=O)N(C(=O)Nc3ccc(C)c(Cl)c3)[C@@H]2c2ccc(OC)cc2)cc1	x	14	x	11	x	x
COC(=O)[C@]12C[C@H](CC(=O)N3CCC(c4ccccc4)CC3)C(=O)N(Cc3ccc4c(c3)OCO4)C1=C[C@H](COCc1ccccc1)O[C@@H]2C	x	9	x	-5	x	x
SMILES	Rtt109 HAT inh	rCAG binder	ALR H2O2 inh	PRMT1 inh	LANA-H2A inh	ABHD5-PLIN5 inh
CCc1ccc[n+](-c2[nH]c(=O)sc2/C=N/N=C(\N)[O-])c1	-10	-2	x	-2	3	0
c1ccc(OCCNc2ccn3nc(-c4ccco4)cc3n2)cc1	x	10	x	21*	x	-1
c1nc2nc3c(c(N4CCCC4)n2n1)CCCC3	x	2	x	-10	x	x
O=C(CCCCCNC(=O)N1CCn2c1nc1ccccc12)N[C@H](C(=O)O)c1ccccc1	1	10	-30	-1	-4	-2
C=CCN1C(=O)/C(=C/c2ccc(O)c(OC)c2)S/C1=N/c1nccs1	3	35	25	1	-1	-4
O=S1(=O)CC(N2CCCC2)CN1Cc1cn(Cc2cccc(Cl)c2)nn1 (stereo not given)	x	1	x	-7	x	-5
CN(C)c1ccc(/C=N/NC(=O)CNC(=O)c2ccc3c(c2)OCCO3)cc1	-5	0	98*	-1	25*	1
Cc1cc(S(=O)(=O)N2CCN(c3ccccc3O)CC2)c(C)s1	0	7	98*	-2	-2	-12
c1ccc(NCCc2ccccn2)cc1	3	3	x	0	x	-1
C#CCOCCOCCOCCNc1nc(N2CCN(C(=O)CCCCCCCCCCNC(=O)Cn3cc(CCCCCN)nn3)CC2)nc(N2CCN(C(=O)CCCCCCCCCCNC(=O)[C@@H]([C@H](C)O)n3cc(C)nn3)CC2)n1	u	x	-23	x	-9	34*
CC(C)c1cccc(-c2csc(C(C)(O)c3ccncc3)n2)c1 (stereo not given)	x	1	x	-1	x	-16
NC(=S)N/N=C/c1ccc(-c2ccccc2)o1	13	4	98*	11	-1	-1
Cc1cc2c(nc1C)CCCN2Cc1ccccc1C(F)(F)F	x	3	x	-2	x	x
Cc1ccc(-c2ccc(/C=N/NC(N)=S)o2)cc1	6	4	-6	5	2	-4
CN(C)CC(O)CN(c1ccccc1)c1ccccc1 (stereo not given)	x	-2	99*	-2	-8	-7
O=C(Oc1ccc(/C=N/O)cc1)c1ccccc1	-12	0	89*	0	2	-3
Cc1ccc(NC2CCCN(C(=O)c3ccc(-n4ccnc4)cc3)C2)cc1C (stereo not given)	0	-4	62	-3	0	-4
Cc1nnc(SCC(=O)Nc2nc(-c3ccc(F)cc3)cs2)[nH]c1=O	6	3	99*	0	0	0
Cc1oc(-c2ccccc2Cl)nc1CS(=O)CC(=O)N1CCN(c2ccccc2)CC1 (stereo not given)	-9	-1	99*	6	2	-4
O=C(CCCCCN1C(=O)C2C3C=CC(C3)C2C1=O)N1CCN(c2ncccn2)CC1 (stereo not given)	x	0	x	4	x	x
N#C/C(=C\c1ccc(N2CCOCC2)o1)C(=O)Nc1ccc(O)cc1	3	-88	99*	-57	-50	12
COC(=O)[C@]12C[C@H](CC(=O)NCc3ccccc3)C(=O)N(Cc3ccc(Cl)cc3Cl)C1=C[C@H](COCc1ccccc1)O[C@@H]2C	x	12	x	0	x	x
CC(=O)OCC(=O)Nc1ccc(SC(F)F)cc1	2	-2	99*	11	1	10
CC(OC(=O)CNC(=O)c1ccc(Cl)cc1)C(=O)NC1CCCCC1C (stereo not given)	45	-6	0	-3	0	6
CC1=NN(c2ccccc2)C(=O)/C1=C\c1ccc(Oc2ccc([N+](=O)[O-])cc2[N+](=O)[O-])cc1	3	26	-16	10	22*	13
COc1ccc2c(c1)CN1C(=O)N(CC(C)C)S(=O)(=O)CC21 (stereo not given)	x	4	x	-2	x	x
